Experimental data from PubChem BioAssay (NCATS).
Several values for one entry are separate records, joined by “and”; a condition that tells them apart may be missing. Equal entries are not always repeated. Inconclusive results are not listed. A structure can be active in one record and inactive in another. Activity calls are given as the source filed them. The call rests on the fitted dose curve; in most records, active means well fitted inhibition curve with a large enough effect; inconclusive means small, poorly fitted or top-dose-only effect; inactive means flat fitted curve, though single readings scatter.

The molecules below were run on NIH3T3 (assay: Cytotoxic Profiling of Annotated Libraries Using Quantitative High-Throughput Screening (AID 1296008; further: nearly all actives have a fitted effect of over 60% in size)). Conditions: Five cell lines viability, CellTiter-Glo ATP luminescence, 48-72 h; max response: active compounds read low.
Summary of the method: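 Cells exposed to compounds for 48 or 72 hr at 37 degrees Celsius. Viability read as ATP-coupled luminescence with CellTiter-Glo after 10 min at room temperature.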
On the % scale 0 is the no-effect control and ±100 the full control effect; potency means the concentration at half of the fitted maximal effect.

SMILES	max response	outcome	Potency
O=C1N(c2ccccc2)c2ccccc2C1(Cc1ccncc1)Cc1ccncc1	-1.99% (inactive) and -3.96% (inactive)	–	–
Cc1cc(C(C)(C)C)c(O)c(C)c1CC1=NCCN1	3.71% (inactive)	inactive	–
CC1COc2c(N3CCN(C)CC3)c(F)cc3c(=O)c(C(=O)O)cn1c23 (stereo not drawn)	-0.0145% (inactive)	inactive	–
CCc1cccc2c3c([nH]c12)C(CC)(CC(=O)O)OCC3 (stereo not drawn)	3.41% (inactive) and -0.401% (inactive)	–	–
Nc1nc2c(ncn2COC(CO)CO)c(=O)[nH]1	-3.13% (inactive)	–	–
CN(C)C(=N)N=C(N)N	-1.85% (inactive) and 1.26% (inactive)	–	–
C[C@H]1c2cccc(O)c2C(O)=C2C(=O)[C@]3(O)C(O)=C(C(N)=O)C(=O)[C@@H](N(C)C)[C@@H]3[C@@H](O)[C@@H]21	1.59% (inactive)	inactive	–
NC(=O)NO	2.15% (inactive)	–	18.7 µM (active)
NC12CC3CC(CC(C3)C1)C2	1.39% (inactive)	inactive	–
CC(C)(C)C(=O)Oc1ccc(S(=O)(=O)Nc2ccccc2C(=O)NCC(=O)O)cc1	-7.41% (inactive) and -3.91% (inactive)	–	–
Cc1ccc(-c2cc(C(F)(F)F)nn2-c2ccc(S(N)(=O)=O)cc2)cc1	4.24% (inactive)	–	–
NCCS(=O)(=O)O	0.192% (inactive)	inactive	–
CCCNCC(O)COc1ccccc1C(=O)CCc1ccccc1 (stereo not drawn)	-20.3% (inactive) and -9.95% (inactive)	–	–
O=C(c1ccc(F)cc1)C1CCN(CCn2c(=O)[nH]c3ccccc3c2=O)CC1	–	inactive	–
Cn1cnc2c1c(=O)[nH]c(=O)n2C	1.38% (inactive)	–	26.4 µM (active)
C[C@](N)(Cc1ccc(O)c(O)c1)C(=O)O	4.4% (inactive)	–	–
NCCc1cnc[nH]1	-6.9% (inactive)	inactive	–
Cn1ccc2cc3c(cc21)CCN3C(=O)Nc1cccnc1	0.531% (inactive)	inactive	–
CN1CCN(CCCN2c3ccccc3Sc3ccc(Cl)cc32)CC1	-25.1% (inactive)	–	–
